Source: ChEMBL document CHEMBL2218924, “A broad activity screen in support of a chemogenomic map for kinase signalling research and drug discovery” (Biochem J, 2013)

Columns and labels:
[1] = biological target: ALK tyrosine kinase receptor (Homo sapiens) (UniProt Q9UM73); conditions: at 10 µM
[2] = biological target: T1, Activin receptor type-1B (Homo sapiens) (UniProt P36896); conditions: at 1 µM
T1 sequence (whole entry): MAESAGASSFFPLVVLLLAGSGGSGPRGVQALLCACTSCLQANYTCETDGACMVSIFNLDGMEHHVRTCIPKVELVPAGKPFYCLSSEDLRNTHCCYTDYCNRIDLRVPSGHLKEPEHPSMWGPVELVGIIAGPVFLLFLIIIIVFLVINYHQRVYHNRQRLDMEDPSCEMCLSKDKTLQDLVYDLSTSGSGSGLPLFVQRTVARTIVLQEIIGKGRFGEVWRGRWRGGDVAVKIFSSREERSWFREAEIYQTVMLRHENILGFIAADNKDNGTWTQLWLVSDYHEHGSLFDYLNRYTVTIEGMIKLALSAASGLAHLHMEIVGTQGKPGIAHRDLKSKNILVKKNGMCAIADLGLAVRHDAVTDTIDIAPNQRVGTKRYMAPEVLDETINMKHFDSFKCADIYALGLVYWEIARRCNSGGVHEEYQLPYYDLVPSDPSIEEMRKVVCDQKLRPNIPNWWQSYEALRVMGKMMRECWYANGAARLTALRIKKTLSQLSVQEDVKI

[3] = biological target: T1, Activin receptor type-1B (Homo sapiens); conditions: at 10 µM
[4] = biological target: T2, AMP-activated protein kinase (AMPK) alpha-1/beta-1/gamma-1 (Homo sapiens) (UniProt P54619+Q9Y478+Q13131); conditions: at 1 µM
[5] = biological target: T2, AMP-activated protein kinase (AMPK) alpha-1/beta-1/gamma-1 (Homo sapiens); conditions: at 10 µM
[6] = biological target: T3, AMP-activated protein kinase, AMPK (Homo sapiens) (UniProt P54646+O43741+P54619+Q9UGJ0+Q9Y478+Q13131+Q9UGI9); conditions: at 1 µM
[7] = biological target: T3, AMP-activated protein kinase, AMPK (Homo sapiens); conditions: at 10 µM
[8] = biological target: T4, NUAK family SNF1-like kinase 1 (Homo sapiens) (UniProt O60285); conditions: at 1 µM
T4 sequence (whole entry): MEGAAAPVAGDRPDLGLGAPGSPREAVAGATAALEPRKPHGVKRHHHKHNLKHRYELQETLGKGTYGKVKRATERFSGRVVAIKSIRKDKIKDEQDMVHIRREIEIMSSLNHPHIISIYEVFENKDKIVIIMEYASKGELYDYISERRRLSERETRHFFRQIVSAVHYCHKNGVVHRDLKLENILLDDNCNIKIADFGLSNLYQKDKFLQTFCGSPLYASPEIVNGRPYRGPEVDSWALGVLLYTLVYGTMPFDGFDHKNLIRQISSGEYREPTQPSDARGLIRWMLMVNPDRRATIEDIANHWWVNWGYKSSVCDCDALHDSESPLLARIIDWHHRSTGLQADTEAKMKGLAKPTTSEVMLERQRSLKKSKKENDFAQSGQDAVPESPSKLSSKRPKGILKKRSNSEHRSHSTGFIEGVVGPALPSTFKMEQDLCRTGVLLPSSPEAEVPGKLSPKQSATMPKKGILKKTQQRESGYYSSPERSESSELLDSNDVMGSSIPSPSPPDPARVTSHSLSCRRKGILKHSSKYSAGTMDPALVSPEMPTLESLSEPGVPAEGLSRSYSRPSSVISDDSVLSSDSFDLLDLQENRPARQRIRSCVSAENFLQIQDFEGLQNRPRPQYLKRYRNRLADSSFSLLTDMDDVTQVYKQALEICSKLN

[9] = biological target: T4, NUAK family SNF1-like kinase 1 (Homo sapiens); conditions: at 10 µM
[10] = biological target: T5, Mitogen-activated protein kinase kinase kinase 5 (Homo sapiens) (UniProt Q99683); conditions: at 1 µM
T5 sequence (whole entry): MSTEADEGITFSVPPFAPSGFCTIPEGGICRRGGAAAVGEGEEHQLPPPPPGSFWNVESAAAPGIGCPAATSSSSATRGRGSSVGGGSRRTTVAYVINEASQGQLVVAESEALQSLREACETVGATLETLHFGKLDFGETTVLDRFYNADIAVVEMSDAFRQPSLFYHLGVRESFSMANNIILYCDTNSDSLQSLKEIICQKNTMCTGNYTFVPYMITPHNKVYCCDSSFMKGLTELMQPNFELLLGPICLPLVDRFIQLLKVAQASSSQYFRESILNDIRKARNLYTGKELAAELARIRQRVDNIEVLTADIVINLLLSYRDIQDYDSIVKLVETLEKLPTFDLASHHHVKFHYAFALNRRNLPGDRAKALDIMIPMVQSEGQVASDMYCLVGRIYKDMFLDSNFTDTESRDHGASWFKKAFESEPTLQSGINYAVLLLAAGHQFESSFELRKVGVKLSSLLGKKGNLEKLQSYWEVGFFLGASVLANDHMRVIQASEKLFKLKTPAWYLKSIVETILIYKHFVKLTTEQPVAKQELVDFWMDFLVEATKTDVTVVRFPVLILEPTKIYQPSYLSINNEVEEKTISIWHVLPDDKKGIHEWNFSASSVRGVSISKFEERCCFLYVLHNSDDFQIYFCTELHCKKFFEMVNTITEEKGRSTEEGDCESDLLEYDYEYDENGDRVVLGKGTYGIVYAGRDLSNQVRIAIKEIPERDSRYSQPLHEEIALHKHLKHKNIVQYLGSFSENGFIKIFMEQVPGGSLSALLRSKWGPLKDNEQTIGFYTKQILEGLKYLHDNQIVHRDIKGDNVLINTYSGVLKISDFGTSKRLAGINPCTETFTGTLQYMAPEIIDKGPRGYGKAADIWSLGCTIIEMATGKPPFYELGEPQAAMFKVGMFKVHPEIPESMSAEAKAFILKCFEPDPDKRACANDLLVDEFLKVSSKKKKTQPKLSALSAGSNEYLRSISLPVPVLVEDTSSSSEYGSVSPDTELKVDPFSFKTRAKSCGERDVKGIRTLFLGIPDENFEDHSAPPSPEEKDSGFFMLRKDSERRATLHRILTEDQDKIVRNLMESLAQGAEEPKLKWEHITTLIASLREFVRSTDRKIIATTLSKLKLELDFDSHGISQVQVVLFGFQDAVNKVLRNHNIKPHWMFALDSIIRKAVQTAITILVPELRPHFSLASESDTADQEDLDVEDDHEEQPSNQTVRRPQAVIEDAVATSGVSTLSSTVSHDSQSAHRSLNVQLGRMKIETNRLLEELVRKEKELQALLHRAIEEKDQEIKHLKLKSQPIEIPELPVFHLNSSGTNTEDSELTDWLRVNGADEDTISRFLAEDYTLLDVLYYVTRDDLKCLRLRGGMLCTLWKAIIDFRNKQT

Chain of ALK tyrosine kinase receptor (Homo sapiens) (Q9UM73 19-1620 limits assumed): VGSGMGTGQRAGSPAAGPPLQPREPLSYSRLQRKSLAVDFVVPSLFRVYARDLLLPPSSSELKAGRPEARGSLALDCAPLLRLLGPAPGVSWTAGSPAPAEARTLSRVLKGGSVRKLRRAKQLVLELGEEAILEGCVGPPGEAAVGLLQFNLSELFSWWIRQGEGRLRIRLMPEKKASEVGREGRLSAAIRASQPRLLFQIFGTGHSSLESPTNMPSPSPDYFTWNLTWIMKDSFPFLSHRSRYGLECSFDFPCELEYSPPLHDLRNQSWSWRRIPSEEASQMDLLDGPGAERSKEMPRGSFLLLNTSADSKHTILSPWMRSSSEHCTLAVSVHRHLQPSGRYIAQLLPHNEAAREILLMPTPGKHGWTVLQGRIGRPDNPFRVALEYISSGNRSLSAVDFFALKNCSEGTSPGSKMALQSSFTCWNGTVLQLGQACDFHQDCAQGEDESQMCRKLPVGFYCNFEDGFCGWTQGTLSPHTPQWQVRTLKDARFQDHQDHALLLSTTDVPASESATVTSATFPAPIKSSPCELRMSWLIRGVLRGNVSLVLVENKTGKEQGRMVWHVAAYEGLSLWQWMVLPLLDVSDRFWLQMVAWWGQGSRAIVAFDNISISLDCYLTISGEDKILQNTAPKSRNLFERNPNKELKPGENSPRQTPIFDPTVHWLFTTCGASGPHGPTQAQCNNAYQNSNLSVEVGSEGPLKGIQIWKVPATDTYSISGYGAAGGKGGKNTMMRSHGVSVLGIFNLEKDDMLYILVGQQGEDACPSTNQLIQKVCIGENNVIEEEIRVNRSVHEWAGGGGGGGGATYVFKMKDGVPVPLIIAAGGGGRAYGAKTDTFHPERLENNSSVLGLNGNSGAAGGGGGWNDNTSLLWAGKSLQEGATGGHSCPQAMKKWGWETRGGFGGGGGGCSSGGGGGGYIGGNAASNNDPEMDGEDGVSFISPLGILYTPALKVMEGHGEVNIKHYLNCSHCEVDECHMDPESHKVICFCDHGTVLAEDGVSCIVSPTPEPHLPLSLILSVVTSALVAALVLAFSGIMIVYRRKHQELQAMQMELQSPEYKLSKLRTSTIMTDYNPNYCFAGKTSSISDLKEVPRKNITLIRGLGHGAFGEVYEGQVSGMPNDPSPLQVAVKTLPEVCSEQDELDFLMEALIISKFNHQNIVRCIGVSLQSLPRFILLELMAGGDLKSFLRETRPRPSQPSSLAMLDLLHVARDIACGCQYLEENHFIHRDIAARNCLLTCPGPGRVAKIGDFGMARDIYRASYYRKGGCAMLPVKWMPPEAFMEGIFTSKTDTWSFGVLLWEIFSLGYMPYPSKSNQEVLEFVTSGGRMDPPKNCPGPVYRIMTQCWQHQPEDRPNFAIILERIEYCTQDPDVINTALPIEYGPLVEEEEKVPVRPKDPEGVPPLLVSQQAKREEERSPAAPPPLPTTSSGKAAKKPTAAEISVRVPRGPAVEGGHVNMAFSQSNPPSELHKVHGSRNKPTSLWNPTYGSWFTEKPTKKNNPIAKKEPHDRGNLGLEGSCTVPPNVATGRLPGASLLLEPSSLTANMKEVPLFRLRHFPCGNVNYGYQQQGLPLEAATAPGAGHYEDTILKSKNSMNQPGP
T2 sequence (P54619 whole entry): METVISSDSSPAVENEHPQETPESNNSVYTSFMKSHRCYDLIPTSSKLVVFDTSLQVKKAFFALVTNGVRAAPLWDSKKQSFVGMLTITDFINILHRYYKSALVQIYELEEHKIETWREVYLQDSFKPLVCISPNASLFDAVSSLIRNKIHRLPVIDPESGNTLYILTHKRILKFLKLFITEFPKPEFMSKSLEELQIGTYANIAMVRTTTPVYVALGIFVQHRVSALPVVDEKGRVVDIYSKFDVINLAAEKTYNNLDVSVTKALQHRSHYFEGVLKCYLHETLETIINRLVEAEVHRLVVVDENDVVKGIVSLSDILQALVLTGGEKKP
T2 sequence (Q13131 whole entry partner): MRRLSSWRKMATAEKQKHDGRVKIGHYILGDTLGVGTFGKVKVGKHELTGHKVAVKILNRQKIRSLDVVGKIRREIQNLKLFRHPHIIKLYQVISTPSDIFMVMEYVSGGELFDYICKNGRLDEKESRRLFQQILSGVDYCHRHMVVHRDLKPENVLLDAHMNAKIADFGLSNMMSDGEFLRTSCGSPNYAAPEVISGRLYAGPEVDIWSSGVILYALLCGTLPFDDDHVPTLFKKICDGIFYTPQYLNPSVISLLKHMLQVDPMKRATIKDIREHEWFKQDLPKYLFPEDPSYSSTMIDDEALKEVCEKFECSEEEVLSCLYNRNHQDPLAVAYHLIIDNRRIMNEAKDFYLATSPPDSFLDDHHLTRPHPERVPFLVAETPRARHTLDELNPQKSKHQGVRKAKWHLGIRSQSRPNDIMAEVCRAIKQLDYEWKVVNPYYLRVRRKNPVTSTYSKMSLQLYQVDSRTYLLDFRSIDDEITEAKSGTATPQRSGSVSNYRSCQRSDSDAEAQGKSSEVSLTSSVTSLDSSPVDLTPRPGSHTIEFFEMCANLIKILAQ
T2 sequence (Q9Y478 2-270 partner limits assumed): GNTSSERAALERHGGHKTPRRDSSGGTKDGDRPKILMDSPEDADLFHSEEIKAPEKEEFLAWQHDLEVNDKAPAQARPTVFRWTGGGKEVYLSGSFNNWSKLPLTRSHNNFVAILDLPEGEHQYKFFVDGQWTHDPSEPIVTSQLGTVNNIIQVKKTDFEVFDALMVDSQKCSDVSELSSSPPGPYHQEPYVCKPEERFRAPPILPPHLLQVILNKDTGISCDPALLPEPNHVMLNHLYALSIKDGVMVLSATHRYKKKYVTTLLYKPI

| SMILES | residual activity [1] [%] | residual activity [2] [%] | residual activity [3] [%] | residual activity [4] [%] | residual activity [5] [%] | residual activity [6] [%] | residual activity [7] [%] | residual activity [8] [%] | residual activity [9] [%] | residual activity [10] [%] |
| --- | --- | --- | --- | --- | --- | --- | --- | --- | --- | --- |
| CO[C@H]1[C@@H](OC)C[C@H](C)[C@@H](OC)C2=CC(=O)C=C(NC(=O)/C(C)=C/C=C/[C@H](OC)[C@@H](OC(N)=O)/C(C)=C/[C@@H]1C)C2=O | 50 | 112 | 112 | 94 | 78 | 92 | 78 | 93 | 94 | 88 |
| N#CCCc1ccc2c(c1)-c1[nH]c3ccc([N+](=O)[O-])cc3c1CC(=O)N2 | 45 | 67 | 23 | 57 | 29 | 27 | 17 | 10 | 8 | – |
| COc1cc2ncnc(N3CCN(C(=O)Nc4ccc(Oc5ccccc5)cc4)CC3)c2cc1OC | 49 | 104 | 97 | 79 | 97 | 99 | 101 | 107 | 82 | 79 |
| O=C1NC(=O)c2cc(Nc3ccc(F)cc3)c(Nc3ccc(F)cc3)cc21 | 42 | 129 | 88 | 93 | 73 | 92 | 66 | 101 | 75 | 110 |
| N#C/C(=C(\N)Sc1ccc(N)cc1)c1ccccc1C(F)(F)F | 65 | 108 | 111 | 75 | 57 | 77 | 62 | 106 | 62 | 106 |
| C[C@@H](N)[C@H]1CC[C@H](C(=O)Nc2ccncc2)CC1 | 126 | 82 | 63 | 98 | 93 | 104 | 83 | 101 | 91 | 101 |
| c1ccc(-c2n[nH]cc2-c2ccnc3ccccc23)nc1 | 105 | -3 | -4 | 86 | 76 | 101 | 81 | 99 | 90 | 98 |
| O=C(Nc1cccc(Nc2nccc(Nc3cccc(C(F)(F)F)c3)n2)c1)C1CC1 | 48 | 106 | 69 | 96 | 81 | 88 | 83 | 26 | 41 | 89 |
| CO[C@@H]1[C@H](N(C)C(=O)c2ccccc2)C[C@H]2O[C@]1(C)n1c3ccccc3c3c4c(c5c6ccccc6n2c5c31)C(=O)NC4 | 33 | 128 | 102 | 10 | 6 | 1 | 4 | 7 | 7 | 96 |
| CCN(CC)CCCCN1c2ccccc2Oc2ccc(Cl)cc21 | 132 | 136 | 100 | 116 | 100 | 131 | 112 | 115 | 87 | 96 |
| CCC(=O)Nc1ccc2ncnc(Nc3cccc(Br)c3)c2c1 | 88 | 125 | 105 | 103 | 94 | 105 | 87 | 99 | 92 | 108 |
| Cc1cccc(-c2[nH]c(C(C)(C)C)nc2-c2ccc3c(c2)OCO3)n1 | 102 | 1 | -6 | 102 | 83 | 106 | 78 | 102 | 88 | 83 |
| O=C(Nc1cccc(Nc2cc(Nc3cccc(C(F)(F)F)c3)ncn2)c1)C1CC1 | 22 | 126 | 124 | 97 | 73 | 103 | 74 | 90 | 127 | 104 |
| O=c1cc(-c2cccc3c2Sc2ccccc2S3)oc(N2CCOCC2)c1 | 84 | 88 | 97 | 108 | 90 | 102 | 95 | 102 | 83 | 102 |
| O=C1NC(=O)/C(=C\c2ccc3nccnc3c2)S1 | 46 | 115 | 93 | 94 | 45 | 108 | 56 | 90 | 81 | 78 |
| Cc1ccc(S(=O)(=O)/C=C/C#N)cc1 | 93 | 103 | 106 | 89 | 89 | 87 | 86 | 109 | 94 | 111 |
| COc1cc2ncnc(Nc3ccc(Oc4ccccc4)cc3)c2cc1OC | 72 | 121 | 112 | 86 | 140 | 94 | 144 | 104 | 79 | 84 |

| SMILES | residual activity [1] [%] | residual activity [2] [%] | residual activity [3] [%] | residual activity [4] [%] | residual activity [5] [%] | residual activity [6] [%] | residual activity [7] [%] | residual activity [8] [%] | residual activity [9] [%] | residual activity [10] [%] |
| --- | --- | --- | --- | --- | --- | --- | --- | --- | --- | --- |
| O=c1c2ccccc2[nH]c(=S)n1CCN1CCC(=C(c2ccc(F)cc2)c2ccc(F)cc2)CC1 | 73 | 149 | 111 | 101 | 84 | 97 | 74 | 90 | 120 | 106 |
| CC[n+]1c(/C=C/N(C)c2ccccc2)n(-c2ccccc2)c2ccc(-c3nc4ccccc4s3)cc21 | 69 | 122 | 87 | 97 | 75 | 116 | 91 | 121 | 89 | 106 |
| COc1cc2ncnc(Nc3ccc(O)c(Br)c3)c2cc1OC | 3 | 111 | 85 | 82 | 37 | 93 | 52 | 78 | 36 | 77 |
| Nc1n[nH]c2nnc(-c3c(-c4ccccc4)nn4ccccc34)cc12 | 93 | 111 | 86 | 90 | 82 | 92 | 98 | 105 | 79 | 96 |
| O=C(O)c1ccc2c3c1cccc3c(=O)n1c3ccccc3nc21 | 49 | 110 | 108 | 34 | 6 | 37 | 13 | 73 | 28 | 90 |
| c1ccc(-c2n[nH]c3c2oc2ccccc23)cc1 | 32 | 134 | 99 | 89 | 49 | 91 | 47 | 89 | 65 | 95 |
| Nc1nc(Nc2ccc(S(N)(=O)=O)cc2)nn1C(=S)Nc1c(F)cccc1F | 1 | 7 | -4 | -2 | -1 | -3 | 0 | 1 | 0 | 1 |
| O=C1Nc2cc(Br)ccc2/C1=C1/Nc2ccccc2/C1=N\O | 10 | 109 | 96 | 2 | 10 | 1 | 10 | 11 | 18 | 91 |
| Cn1cc(/C=C2\C(=O)Nc3ccc(S(N)(=O)=O)cc32)c2ccccc21 | 31 | 118 | 104 | 9 | 4 | 9 | 4 | 18 | 11 | 29 |
| Cn1nc2c3c(cccc31)C(=O)c1ccccc1-2 | 45 | 104 | 109 | 91 | 73 | 81 | 85 | 57 | 31 | 71 |
| CC(C)n1cnc2/c(=N/c3cccc(Cl)c3)nc(NCCO)[nH]c21 | 52 | 103 | 120 | 76 | 30 | 88 | 45 | 75 | 29 | 90 |
| Cc1ccc(NC2=CC(=O)c3sc(C)nc3C2=O)cc1 | 93 | 105 | 113 | 88 | 84 | 94 | 107 | 108 | 89 | 110 |
| Cc1nc2cc3nc(-c4cccs4)cnc3cc2n1C | 112 | 123 | 88 | 116 | 83 | 118 | 85 | 116 | 78 | 109 |
| CCOc1cc2ncnc(Nc3cccc(Br)c3)c2cc1OCC | 39 | 125 | 91 | 84 | 57 | 79 | 57 | 87 | 57 | 115 |
| Ic1cccc(CSc2nnc(-c3ccncc3)o2)c1 | 68 | 98 | 105 | 35 | 25 | 45 | 32 | 105 | 60 | 80 |
| Nc1ccc2ncnc(NCCc3ccc(Oc4ccccc4)cc3)c2c1 | 67 | 102 | 103 | 51 | 28 | 65 | 42 | 108 | 23 | 87 |
